DT40 TDP1 no CPT = qHTS for Inhibitors of human tyrosyl-DNA phosphodiesterase 1 (TDP1): qHTS in cells in absence of CPT; DT40 Tdp1-/- hTDP1 cells, no CPT, ATP luminescence, 48 h; Potency, µM (titrated, usually from 46.2 µM), without a hit: at the top dose activity change, negative = growth inhibition, most hits filed as inhibitors; hit rate 15% among 420,000; further: nearly all actives have a fitted effect of over 55% in size
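Stably hTDP1-transfected Tdp1-null chicken DT40 cells were treated with library compounds minus camptothecin and grown for at least 48 hr at 37 °C, after which cellular ATP was quantified by luminescence.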
HT1080 IDH1KD tx = qHTS for induction of synthetic lethality in tumor cells producing 2HG: qHTS for the HT-1080-IDH1KD cell line; HT-1080 IDH1 knockdown viability, ATP luminescence, 48 h; hit rate 2% among 360,000; AID 686971, 2013; Potency, µM (titrated, usually from 46.1 µM), inactives show at the highest dose activity, negative = toxicity, actives largely listed as cytotoxic;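 further: 0% = DMSO wells and -100% = cell-free medium wells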
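Knockdown cells (IDH1KD HT-1080) received compounds 2 h after plating at 750 cells/well and were kept 48 h at 37 °C in 5% FBS RPMI. A CellTiter-Glo luminescence read gave % activity for curve fitting.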
KB-3-1 cytotox = qHTS assay for MDR1-selective chemotherapeutics: Primary screen using the parental adenocarcinoma cell KB-3-1; KB-3-1 viability, CellTiter-Glo ATP luminescence, 72 h; hit rate 1.4% among 400,000; Potency, µM (doses to about 46.1 µM), hits mostly cytotoxic; AID 1347075, 2019; further: nearly all actives have a fitted effect of over 60% in size
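72 h, 37 °C compound treatment of KB-3-1 parental cells; CellTiter-Glo added, 10 min, luminescence read. Data corrected against DMSO-only plates and normalized before curve fitting.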
TDP1 cell CPT = qHTS for Inhibitors of human tyrosyl-DNA phosphodiesterase 1 (TDP1): qHTS in cells in presence of CPT | chicken DT40 Tdp1-/-;hTDP1 cells + 20 nM CPT, ATP luminescence, 48 h | Potency, µM (series often up to 46.2 µM), for the others: at the top dose activity change, negative = growth inhibition, hits mostly inhibitors | hit rate 12% among 420,000 | AID 686979, 2013; further: nearly all actives have a fitted effect of over 55% in size
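Chicken DT40 Tdp1-/- cells stably complemented with human TDP1 were seeded at 400 cells/well in medium containing 20 nM camptothecin, exposed to pin-transferred compounds, and grown at 37 °C for at least 48 hr. Viability was read as ATP luminescence.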
KB-V1 MDR tox = qHTS assay for MDR1-selective chemotherapeutics: Primary screen using the drug-selected MDR subline cells KB-V1; KB-V1 MDR cells viability, CellTiter-Glo, 72 h; Potency, µM (series often up to 46.1 µM), usual class: cytotoxic; hit rate 3.4% among 400,000; AID 1347076, 2019; further: nearly all actives have a fitted effect of over 60% in size
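qHTS viability screen in drug-selected KB-V1 MDR cells: 72 h compound treatment at 37 degrees C, ATP luminescence end point.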
HT1080NT lethal = qHTS for induction of synthetic lethality in tumor cells producing 2HG: qHTS for the HT-1080-NT fibrosarcoma cell line; HT-1080-NT fibrosarcoma viability, CellTiter-Glo ATP luminescence, 48 h; Potency, µM (doses to about 46.1 µM), for inactives: at the highest dose activity, negative = less viability, actives largely listed as cytotoxic; hit rate 1.6% among 360,000;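 further: NT is the 2HG producing partner of a matched IDH1 knockdown line; 0% = DMSO-treated cells and -100% = media-only wells without cells; nearly all actives have a fitted effect of over 55% in size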
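A 48-hour cytotoxicity screen used HT-1080-NT cells plated 2 hours before compound delivery. ATP-based CellTiter-Glo luminescence measured viability, normalized to DMSO and no-cell controls.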
Starred values were filed as active, the others as inactive; i = inactive; ? = inconclusive; . = no result given; [ ] = remark or other dose. Shown are actives, neighbours in structure and some others; about 19% of the full set was active somewhere. The call rests on the fitted dose curve; in most records, active means well fitted curve in the direction sought with a large enough effect; inconclusive means small, poorly fitted or top-dose-only effect, or another doubt; inactive means no such curve, though single readings can be large; an effect the other way counts as inactive or inconclusive. Unless noted, on the % scale 0 is the no-effect control and ±100 the full control effect; potency means the concentration at half of the fitted maximal effect.

SMILES | DT40 TDP1 no CPT | HT1080 IDH1KD tx | KB-3-1 cytotox | TDP1 cell CPT | KB-V1 MDR tox | HT1080NT lethal
CCN(Cc1ccccc1)c1ccc(/C=C/c2nccc3ccccc23)cc1 | ? | . | i | 13µM* | i | .
CCc1ccc(CNC(=O)c2sc3ncccc3c2-n2c(C)ccc2C)cc1 | 21µM* | . | ? | 15µM* | i | .
N#Cc1c(N2CCCCC2)nc(N)c2c(N)nc3c(c12)CC(c1ccccc1)O3 (centres undefined) | 11µM* | -24% | i | ? | ? | -17%
Cn1ncc([N+](=O)[O-])c1C(=O)Nc1ccn(Cc2ccccc2F)n1 | -1% | -3% | i | -5% | ? | ?
O=C(NCc1ccco1)c1cnn2c(C(F)(F)F)cc(-c3ccccc3)nc12 | ? | -3% | i | ? | i | -13%
Cc1cccc(C(=O)OC(C)C(=O)N2CCc3ccccc3C2)c1C (centres undefined) | -2% | 0% | i | -7% | 18µM* | 0%
CSC(=NC(C)c1ccccc1)NS(=O)(=O)c1cccs1 (centres undefined) | ? | -6% | ? | -18% | 23µM* | -3%
CCNc1nc2c(c(=O)n(C)c(=O)n2C)n1CCCc1ccccc1 | 5.8µM* | -15% | ? | 12µM* | ? | -27%
CCC(=O)N(C)C[C@@H]1Oc2ncc(Br)cc2C(=O)N([C@H](C)CO)C[C@H]1C | -11% | 2% | i | -3% | i | -5%
Clc1ccc(C=Cc2ccccn2)c(Cl)c1 | -22% | -11% | i | ? | i | -12%
COc1ccc(CCNC(=O)c2cc(Nc3cc(C)cc(C)c3)nc3ccccc23)cc1OC | 8.2µM* | . | ? | 8.2µM* | i | .
CSc1ccc(COC(=O)c2cc([N+](=O)[O-])ccc2N2CCOCC2)cc1 | 0.026µM* | 0.18µM* | 0.15µM* | 0.041µM* | 0.41µM* | ?
CCOC(=O)C1CCN(C(=O)Cn2c(-c3cccs3)cc3cc(Cl)ccc32)CC1 | 21µM* | . | i | 15µM* | i | .
O=C(c1ccco1)N1CCN(Cc2cc(=O)c(OCc3ccc(F)cc3)co2)CC1 | 7% | -1% | i | ? | i | -2%
S=C(NCCCN1CCOCC1)N1CCN(c2nc(-c3ccccc3)cs2)CC1 | 23µM* | 23µM* | i | ? | i | 18µM*
CC(C)/C(O)=C1/C(=O)OC(c2ccoc2)[C@@]2(C)C(O)C(O)[C@@]34OC5(C)OC67CC(C)(C(O)[C@@]6(O)C(O)[C@@]3(O5)C12)C(CC(=O)O)[C@@]74C (some centres undefined) | -4% | . | . | 10% | . | .
Cc1ccc(OCC(O)CN2C(=O)NC(C)(C)C2=O)c(C)c1 (centres undefined) | 25% | -3% | i | -13% | i | -1%
Cc1ccc(C)n1-c1cc(S(=O)(=O)N2CCOCC2)ccc1N1CCCC1 | 26µM* | 1% | i | 21µM* | i | 0%
COc1ccc(OC)c(NC(=O)c2ccc3c(c2)c(C)c(C)n3Cc2ccc(F)cc2)c1 | 21µM* | . | i | ? | i | .
CCCCN(CC)Cc1ccc(CNC(=S)Nc2cccc(F)c2)o1 | 23µM* | -4% | i | ? | i | -14%
O=C1C=C(c2cc3ccccc3s2)CCC1 | -26% | 10% | i | -17% | i | 7%
CCOC(=O)[C@]12CCCC=C1N(Cc1cccc3ccccc13)C(=O)[C@H](CC(=O)NCC1CCCCC1)C2 | 23µM* | 17% | ? | ? | ? | 14%
O=C(C[C@H]1C=C[C@@H](NC(=O)c2ccncc2)[C@@H](CO)O1)NCC1CC1 | 6% | 20% | i | -3% | i | 14%

Source: PubChem (National Center for Advancing Translational Sciences (NCATS))
